An excerpt weighted towards active compounds, which were near 7.1% of everything screened.
M1 agonist = M1 muscarinic receptor agonists, primary screen, CHO-M1 cells, Fluo-4 calcium, agonist mode. Muscarinic acetylcholine receptor M1. Fluo-4 calcium fluorescence; active compounds read high. B-score at 10 µM. 64,000 tested, 3% active. AID 626, 2007;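 active means fluorescence rise, raw or as B-score row- and column-corrected plate score, outside the 99.7% band of its plate's samples, either direction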
M1 antag = antagonists of rat M1 muscarinic receptor | Muscarinic acetylcholine receptor M1 (Rattus norvegicus), P08482 | CHO-M1 cells, Fluo-4 calcium, ACh EC80 antagonist mode; active compounds read low | B-score at 10 µM | 64,000 tested, 3.4% active | AID 628, 2007;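 active means calcium fluorescence response, raw or row-and-column corrected B-score, differing from the plate sample mean either way at a set confidence level, mostly lower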
Cav3 T inh = Cav3.2 calcium influx blockers – cell-based, Fluo-4 calcium fluorescence, FDSS, MLSMR library, primary screen | Voltage-dependent T-type calcium channel subunit alpha-1H (Homo sapiens), O95180 | Cav3.2-expressing cells; active compounds read low | B-score at 10 µM | 100,000 tested, 4% active | AID 449739, 2010;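 active means single-dose well whose peak fluorescence ratio is a statistical outlier from its plate by either plate-standardised score or position-corrected B-score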
Pyk2 oligo antag = antagonists of Pyk2 self-association, primary screen, Q293 cells, FERM NanoBiT luminescence, HTS; 99,000 tested, 0.83% active; active compounds read low; AID 1347419, 2020; Protein-tyrosine kinase 2-beta (Homo sapiens), Q14289; z-score (the deposit names both 25 µM and 10 µM);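 active means Z-score of -3 or lower, scaled per plate to the spread of control and sample wells; inactive means z-score above -3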;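 further: negative z-score means lost luminescence so less FERM oligomerization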
M1 agonist conf = rat M1 muscarinic receptor agonists, confirmation, CHO-M1 cells, Fluo-4 calcium, duplicate retest. Fluo-4 calcium fluorescence, agonist mode; actives lie on both sides. shares compounds with M1 agonist. fluorescence change (max-min) at 10 µM. 1,700 tested, 19% active;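 active means fluorescence change differs from the solvent-only DMSO control mean at a set confidence level in both duplicate runs; inconclusive means differs from solvent-only control mean in just one of two runs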;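 further: an EC20 dose of acetylcholine follows compound addition during the same imaging run; raw fluorescence intensity difference in instrument units with no normalization to controls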
M4 ag counter = agonist activity at rat M4 receptor, confirmation, counter-screen for M1 allosteric modulator project, cell-based, agonist mode; shares compounds with M1 agonist; CHO M4/Gqi5 cells, Fluo-4 calcium fluorescence; actives lie on both sides; fluorescence change (max-min) at 10 µM; 1,700 tested, 9% active; AID 1741, 2009;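 active means fluorescence change differing from the plate's solvent-only control wells at 99.7% confidence in both duplicates, whether higher or lower; inconclusive means differs from solvent controls in only one of two duplicates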
* = called active by the depositor; ? = inconclusive; / = no result shown.

SMILES | M1 agonist | M1 antag | Cav3 T inh | Pyk2 oligo antag | M1 agonist conf | M4 ag counter
COc1ccc(/C=C2\SC(=S)N(NC(=O)c3csc4c3CCCC4)C2=O)cc1 | / | / | -1.5 | 0.91 | / | /
COc1ccc(C2C(C(=O)c3cccs3)=C(O)C(=O)N2c2nncs2)cc1 (centres undefined) | 93* | -0.11 | -1.5 | 0.47 | 439* | 339*
COc1ccc(S(=O)(=O)NCc2ccccn2)cc1Cl | -0.97 | -0.25 | 0.3 | -0.01 | / | /
CCCN1CC=C2C(C#N)=C(N)C(C#N)(C#N)C(c3cccc(OC)c3OC)C2C1 (centres undefined) | 89* | -0.9 | -2.8 | -0.45 | 666* | 628*
NC(=O)CC(NC(=O)Cc1cccc2ccccc12)c1ccc(NC2CCCCCCC2)c([N+](=O)[O-])c1 (centres undefined) | / | / | -0.41 | / | / | /
COc1ccc(C(=O)N2CCN(c3ccc(C)c(C)c3)CC2)cc1OC | -2.5* | 0.03 | / | / | ? | -83*
Cc1cc(C)cc(OCC(=O)Nc2cccc(-c3nnc(-c4ccco4)o3)c2)c1 | 4.5* | -0.73 | -2.2 | -3.9* | -30* | -55
O=C(Nc1ccc(-n2nncc2-c2ccco2)cc1)c1ccc(F)cc1 | -0.46 | 0.29 | 0.054 | 0.27 | / | /
CC1(C)CC(=O)C=C(NCc2ccc(Cl)c(Cl)c2)C1 | / | / | -0.62 | -0.35 | / | /
Cc1ccc(N(C(C)C(=O)N2CCC(C)CC2)S(C)(=O)=O)cc1C (centres undefined) | 2.5* | -0.16 | 1 | -0.09 | -6.7 | -15
CCOC(=O)c1sc2nc(C)n(CC(=O)NCC3CCCO3)c(=O)c2c1C (centres undefined) | -0.83 | -0.38 | -0.68 | 0.98 | / | /
COC(=O)C1=C(C)N(CCCC(=O)O)C(=O)NC1c1ccccc1OS(=O)(=O)c1ccc([N+](=O)[O-])cc1 (centres undefined) | / | / | 1.1 | / | / | /
COC(=O)c1ccc(C(=O)OC)c(NC(=O)CCc2ccc(C)o2)c1 | -0.43 | -0.27 | -2.7 | 2.2 | / | /
CCOC(=O)c1cccc(NC(=O)CSc2nc3cccnc3n2C)c1 | 3.3* | -1.1 | -2.3 | -1.7 | 0.89 | -26
CCCc1nnc(NC(=O)c2ccc(N3C(=O)C4C5C=CC(C5)C4C3=O)cc2)s1 (centres undefined) | / | / | -0.1 | -3.2* | / | /
O=S(=O)(NCCOCC(F)(F)F)c1ccc2oc3ccccc3c2c1 | 0.72 | -0.35 | -4.3* | -0.87 | / | /
CCOc1ccc(NC(=O)C2=C(C)C(=O)OC23CCC(C)CC3)cc1 (centres undefined) | / | / | -2.9 | / | / | /
c1ccc(CSc2nnc(-c3ccco3)n2Cc2ccco2)cc1 | -0.46 | -0.51 | -2.3 | -0.02 | / | /
COC(=O)c1ccc2c(=O)n(CCCCCC(=O)N3CCN(c4ccccc4)CC3)c(=O)[nH]c2c1 | 11* | -1.7 | -0.77 | -2.3 | -5.2 | 5.4
Cc1ccc(S(=O)(=O)Nc2ccnc3ccccc23)cc1 | / | / | -0.24 | -0.6 | / | /
COc1ccc(CCN(Cc2cc3cc(C)c(C)cc3nc2Cl)C(=O)C2CC2)cc1 | / | / | -2.6 | -0.89 | / | /
CCOC(=O)C1CCCN(C(=O)c2ccc(CS(=O)(=O)c3ccc(C)cc3)o2)C1 (centres undefined) | 34* | 0.7 | 0.2 | / | 261* | -15
Cc1ccccc1NC(=O)CSc1nnc(Cc2cccn2C)n1-c1ccc(F)cc1 | 0.5 | 0.36 | -1.4 | / | / | /
O=C(CCCCCNc1nc(=S)[nH]c2ccccc12)N1CCN(c2ccccn2)CC1 | 15* | -1.6 | 0.75 | -2.8 | -9 | -32
COC(=O)c1cc(NC(=O)C2COc3ccccc3O2)ccc1Cl (centres undefined) | 5.7* | -0.6 | -2.2 | 0.43 | -17 | -33
O=C(Nc1cccc(C(F)(F)F)c1)c1ccc(Cn2cc(Br)cn2)o1 | / | / | -7.2* | -1.3 | / | /
Cc1nc2cc(-c3ccsc3-n3c(C)ccc3C)[nH]n2c(=O)c1Cl | / | / | -4.7* | 0.41 | / | /
COc1cccc(/C=N/NC(=O)CSc2nnc(C)n2-c2ccccc2)c1O | / | / | / | 0.79 | / | /
CC(C)=NN/C(N)=N/C(=S)Nc1ccc(C)cc1 | / | / | / | 0.84 | / | /
COC(=O)[C@@H]1CCCN1C(=O)[C@@H](NC(=O)OC(C)(C)C)C(C)C | / | / | 1.1 | / | / | /

Screening results deposited in PubChem BioAssay by several laboratories.
